Measurements reported in PubChem BioAssay.
Values without a mark were called inactive. How the calls were made is not given here.

system: Aerobactin synthetase IucA (Klebsiella pneumoniae hvKP1); experiment: IucA enzyme inhibition, primary screen, biochemical, Spectrum library (AID 1346200); details: malachite green pyrophosphate, A620, at 8 µM, stronger effect = lower value;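 further: 100% = wells without compound and 0% = wells lacking enzyme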

First: CC1/C(=N/O)C[C@@H]2C[C@H]1C2(C)C (some centres undefined)
Second: C[C@]12C=CC(=O)C=C1CCC1C2[C@@H](O)C[C@@]2(C)C1CC[C@]2(O)C(=O)CO (some centres undefined)
The activity remaining of the first is lower: 110% for the first, 119% for the second.

Compared with `CC(=O)OCC(CCn1cnc2cnc(N)nc21)COC(C)=O`, `COC(=O)CC1C(C)(C)C(OC(C)=O)[C@@H]2[C@@H](OC(C)=O)[C@]34O[C@@]2(O)[C@]1(C)C3CC[C@]1(C)C4=CC(=O)O[C@H]1c1ccoc1` (some centres undefined) is higher in activity remaining: 121% for the first, 124% for the second.

First: C/C=C1\[C@H]2C=C(C)C[C@]1(N)c1ccc(=O)[nH]c1C2
Second: CC1=C(C(=O)O)N2C(=O)[C@@H](NC(=O)C(N)c3ccccc3)[C@H]2SC1 (some centres undefined)
The activity remaining of the first is higher: 122% for the first, 104% for the second.

First: COc1c(-c2coc3cc4c(cc3c2=O)CC(O)C(C)(C)O4)ccc2c1C=CC(C)(C)O2 (centres undefined)
Second: COc1ccc2cc1Oc1ccc(cc1)C[C@H]1c3c(cc4c(c3Oc3cc5c(cc3OC)CCN(C)[C@@H]5C2)OCO4)CCN1C
The activity remaining of the first is lower: 112% for the first, 115% for the second.

First: CC(C(=O)O)c1ccc(-c2ccccc2)c(F)c1 (centres undefined)
Second: CN(C)CCOC(c1ccc(Cl)cc1)c1ccccn1 (centres undefined)
The activity remaining of the first is lower: 104% for the first, 115% for the second.

Going from `CC1=C(/C=C/C(C)=C/C=C/C(C)=C/C=C/C=C(C)/C=C/C=C(C)/C=C/C(=O)[C@]2(C)C[C@@H](O)CC2(C)C)C(C)(C)C[C@H](O)C1` to `C[C@]12C=CC(=O)C=C1CCC1C2[C@@H](O)C[C@@]2(C)C1CC[C@]2(O)C(=O)COP(=O)(O)O` (some centres undefined), the activity remaining rises from 108% to 117%.

Going from `OC(c1cc(C(F)(F)F)nc2c(C(F)(F)F)cccc12)C1CCCCN1` (centres undefined) to `Cc1c(Nc2ncccc2C(=O)O)cccc1C(F)(F)F`, the activity remaining falls from 120% to 117%.

Going from `CCN1CCN(C(=O)NC(C(=O)N[C@@H]2C(=O)N3[C@@H]2SC(C)(C)[C@@H]3C(=O)O)c2ccccc2)C(=O)C1=O` (some centres undefined) to `CC1=CC(=O)C2C(C)(C)CCC[C@]2(C)[C@@]1(O)CCc1ccoc1` (some centres undefined), the activity remaining rises from 104% to 105%.

Compared with `C[C@@H]1[C@H]2[C@H](O[C@@H]3O[C@H](CO)[C@@H](O)[C@H](O)[C@H]3O)OC=C(C(=O)O)[C@H]2C[C@@H]1O`, `O=C(O)c1ccc2c(c1)OCO2` is lower in activity remaining: 120% for the first, 101% for the second.

`O=C(O)CCC(=O)Nc1ccc(S(=O)(=O)Nc2nccs2)cc1` was tested, and the activity remaining was 116%.
